Source: PubChem
This is a sample that favours compounds with a hit; in the whole collection about 0.81% have one here.
SRC2 inh – human SRC2 (NCOA2) inhibition; Q15596; HEK293 GAL4-SRC2 luciferase reporter, luminescence; inhibition, % at 9 µM; hit rate 0.17% among 370,000; AID 651957;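 active = inhibition above the mean inhibition of all tested compounds plus 3 SD, set per campaign, cut at about 52% in these data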;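 also: 0% = DMSO treated cells and 100% = cells given Gossypol at 36 µM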
COUP-TFII inh – inhibitors of human COUP-TFII (NR2F2); P24468; HEK293T NGFI-A luciferase reporter, luminescence; inhibition, % at 8.6 µM; hit rate 0.7% among 370,000; AID 686940;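 active = inhibition above a per-plate cutoff, mean inhibition of test wells between control levels plus 3 SD, cut at about 38% in these data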;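 also: cells cotransfected with COUP-TFII expression vector driving the NGFI-A reporter; 0% = median of COUP-TF2 test wells and 100% = reporter-only cells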
NCOA1 inh – human NCOA1 inhibition; AID 588354; hit rate 0.12% among 360,000; inhibition, % at 3.6 µM; Q15788; HEK293 GAL4-SRC1 luciferase reporter, luminescence;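 active = inhibition above the campaign mean plus 3 SD, with each screening campaign given its own cutoff, cut at about 60% in these data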;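 also: 0% = DMSO treated cells and 100% = gossypol at 36 µM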
NR5A2 inv ag – NR5A2 inverse agonism in reporter assay; HEK293T StAR-luciferase reporter, LRH-1 transfected, 24 h; inhibition, % at 3.6 µM; AID 602396; hit rate 0.13% among 360,000; O00482;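 active = inhibition above the mean inhibition of all tested compounds plus 3 SD, cut at about 73% in these data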;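 also: 0% = DMSO wells and 100% = reporter-only cells lacking LRH-1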
Target sequence (O00482 whole entry, looked up): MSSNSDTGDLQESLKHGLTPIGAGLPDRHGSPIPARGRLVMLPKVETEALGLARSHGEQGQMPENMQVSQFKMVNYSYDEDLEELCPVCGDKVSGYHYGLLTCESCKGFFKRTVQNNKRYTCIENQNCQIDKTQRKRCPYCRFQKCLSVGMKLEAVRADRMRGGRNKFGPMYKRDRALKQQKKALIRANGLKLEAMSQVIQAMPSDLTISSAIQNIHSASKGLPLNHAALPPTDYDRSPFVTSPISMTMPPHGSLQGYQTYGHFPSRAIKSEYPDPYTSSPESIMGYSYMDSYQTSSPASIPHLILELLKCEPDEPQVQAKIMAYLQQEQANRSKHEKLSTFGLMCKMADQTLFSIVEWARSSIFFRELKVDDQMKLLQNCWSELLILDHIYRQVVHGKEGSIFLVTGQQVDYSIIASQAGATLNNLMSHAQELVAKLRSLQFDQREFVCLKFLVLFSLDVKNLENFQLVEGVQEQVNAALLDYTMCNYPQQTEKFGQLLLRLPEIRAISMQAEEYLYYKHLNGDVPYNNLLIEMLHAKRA
SRC3 inh – inhibits human SRC3 coactivator; Q9Y6Q9; HEK293 GAL4-SRC3 luciferase reporter, luminescence; inhibition, % at 3.6 µM; hit rate 0.17% among 360,000;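 active = inhibition above a per-campaign cutoff, the mean of all compounds plus 3 SD, cut at about 60% in these data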;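 also: 0% = DMSO-treated cells and 100% = gossypol-treated cells at 36 µM; higher means less SRC3-driven luciferase light from the GAL4 reporter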
Gal4-VP16 ctr – VP16 inhibition counter-screen for COUP-TFII; shares compounds with COUP-TFII inh; HEK293 Gal4-VP16 luciferase reporter, luminescence; inhibition, % at 8.5 µM; hit rate 25% among 2,500; AID 687007; in the data active = inhibition above about 13%
NR2F2 inh conf – confirmation of human COUP-TFII (NR2F2) inhibitors; shares compounds with COUP-TFII inh; HEK293 NGFI-A luciferase reporter, luminescence; inhibition, % at 8.5 µM; hit rate 45% among 2,500; AID 687008;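 active = mean inhibition over three repeats above a set limit taken from the earlier primary screen, cut at about 38% in these data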;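 also: 100% = cells given the luciferase reporter alone without the COUP-TF2 vector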
Numbers without * were called inactive; x = no result given.

SMILES | SRC2 inh | COUP-TFII inh | NCOA1 inh | NR5A2 inv ag | SRC3 inh | Gal4-VP16 ctr | NR2F2 inh conf
O=c1[nH]c(O)c(N=Nc2ccc3c(c2)OCCO3)c(=O)[nH]1 | 59* | 82* | 67* | 71 | 69* | -6 | 64*
O=C1NCN(c2ccccc2)C12CCN(C(c1ccccc1)c1nnnn1C1CCCC1)CC2 (stereo unspecified) | 7 | 5 | 10 | -13 | -9 | x | x
CC(c1ccccc1)n1cc(C(=O)NC2CCCC2)nn1 (stereo unspecified) | -18 | 2 | x | x | x | x | x
C[C@]12CCC3C(CCC4=CC(O)CC[C@@]43/C=N/O)C1(O)CCC2C1=CC(=O)OC1 (stereo partly specified) | 50 | 75* | 78* | 98* | 71* | 37* | 68*
Cn1nc(-c2ccc(OCC(=O)N3CCN(Cc4ccccc4)CC3)cc2)c2ccccc2c1=O | 14 | 55* | -3 | 38 | 8 | 6 | 36
N#CCC[C@@H]1CC[C@]2(CCCN(Cc3ccncc3)C2)O1 | 6 | 15 | x | x | x | x | x
COc1cc(CCN)c(OC)cc1C | 10 | -19 | x | x | x | x | x
CC(C)(C)n1nnnc1C1CN=C(c2ccccc2)c2ccccc2N1 (stereo unspecified) | -16 | -3 | x | x | x | x | x
CN1C2CCC1/C(=C/c1ccccn1)C(=O)/C2=C\c1ccccn1 | 65* | 63* | -51 | 3 | 50 | 68* | 85*
CCCCN=C[C@]12CCC(O)CC1(O)CCC1[C@@H]2CC[C@]2(C)[C@H](C3C=CC(=O)O3)CCC12O (stereo partly specified) | 42 | 63* | 78* | 97* | 80* | 39* | 69*
CC1=C(O)C(=O)C=C2C1=CC=C1C2(C)CCC2(C)C3CC(C)(C(=O)O)CCC3(C)CCC12C (stereo unspecified) | -35 | 79* | 1 | 93* | -9 | 81* | 83*
CC12CCC3C(CCC4(O)CC(O)CCC34C=NO)C1(O)CCC2C1=COC(=O)C1 (stereo unspecified) | 42 | 81* | 87* | 99* | 89* | 43* | 69*
O=C(NCCN1CCC2(CC1)C(=O)NCN2c1ccccc1)c1cccc(F)c1 | -3 | 0 | x | x | x | x | x
O=C1NC2C(O)C(O)C(O)C(O)C2c2cc3c(c(O)c21)OCO3 (stereo unspecified) | 75* | 80* | 93* | 98* | 92* | 29* | 80*
C=CCN1C[C@H](C)N(C(c2ccc(C(=O)N(CC)CC)cc2)c2cccc(OC)c2)CC1C (stereo partly specified) | -21 | -6 | x | x | x | x | x
O=c1[nH]c(=S)[nH]c(O)c1N=Nc1ccc2c(c1)OCCO2 | -41 | -3 | -116 | -68 | -48 | x | x
COc1cccc(C(c2nnnn2-c2ccc3c(c2)OCCO3)N2CCC(n3c(=O)[nH]c4ccccc43)CC2)c1OC (stereo unspecified) | 9 | 40* | 32 | 9 | 41 | -2 | 7
O=C1NC2C(=CC(O)C(O)C2O)c2cc3c(c(O)c21)OCO3 (stereo unspecified) | 68* | 91* | 96* | 97* | 94* | 25* | 84*
CC1OC(OC2C(O)CC(OC3C(O)CC(OC4CCC5(C)C(CCC6C5CCC5(C)C(C7=CC(=O)OC7)C(O)CC65O)C4)OC3C)OC2C)CC(O)C1O (stereo unspecified) | 9 | 21 | 35 | 35 | 49 | x | x
C[C@]12CC[C@H]3[C@@H](CC[C@]4(O)C[C@@H](O)CC[C@]34C=O)[C@@]1(O)CC[C@@H]2C1=CC(=O)OC1 | 53* | 78* | 71* | 102* | 82* | 33* | 67*
CC1OC(OC2C=C3CCC4C(CCC5(C)C(c6ccc(=O)oc6)CCC45O)C3(C)CC2)C(O)C(OC2OC(CO)C(O)C(O)C2O)C1O (stereo unspecified) | 70* | 78* | 91* | 97* | 88* | 54* | 80*
COC(=O)[C@@H]1[C@@H](C(=O)OC)C2(c3ccccc3-c3ccccc32)N(c2ccc(Cl)cc2)N1C#N | 12 | 47* | 7 | 13 | 48 | 50* | 47*
CC[C@@H]1C[C@H]2CC[C@H](O2)[C@H](C)C(=O)O[C@@H](C)C[C@@H]2CC[C@@H](O2)[C@@H](C)C(=O)O[C@H](C)C[C@H]2CC[C@H](O2)[C@H](C)C(=O)O[C@@H](C)C[C@@H]2CC[C@@H](O2)[C@@H](C)C(=O)O1 | -9 | 85* | x | x | x | 24* | 72*
O=C(c1ccc(Cl)cc1)C1CCCN(Cc2ccc3ncccc3c2)C1 (stereo unspecified) | 21 | 19 | 6 | 8 | 16 | x | x
Cn1cccc1CN1CCN(C(=O)COc2ccccc2)CC1 | 17 | -9 | -14 | 8 | -4 | x | x
SMILES | SRC2 inh | COUP-TFII inh | NCOA1 inh | NR5A2 inv ag | SRC3 inh | Gal4-VP16 ctr | NR2F2 inh conf
COC[C@]12CN(C)C3C4[C@H](OC)[C@H]1C3([C@@H](OC)C[C@H]2O)[C@@H]1C[C@@]2(O)[C@H](OC(=O)c3ccccc3)[C@@H]1[C@]4(OC(C)=O)[C@@H](O)[C@@H]2OC | x | x | -1 | -1 | -16 | x | x
N#Cc1ccc2nc(-c3ccc(CN4CCC(n5nnc6ccccc65)CC4)cc3)c(-c3ccccc3)nc2c1 | 4 | 32 | x | x | x | x | x
Cc1cc(N2CCNC[C@H]2C)ccc1N1CCN[C@H](C)C1 | 2 | -12 | x | x | x | x | x
COc1ccc(-n2nnnc2C(c2cccc(OC)c2OC)N2CCC(n3c(=O)[nH]c4ccccc43)CC2)cc1 (stereo unspecified) | 22 | 34 | 39 | 18 | 26 | x | x
Cc1ccccc1-n1c(/C=C/c2ccccn2)nc2ccccc2c1=O | 30 | 6 | 12 | 47 | -5 | x | x
CC(=O)c1cn(CCCOc2ccccc2)c2ccccc12 | -2 | 45* | -14 | 8 | 15 | -7 | 10
CC12CCC3C(CCC4(O)CC(O)CCC34C=O)C1(O)CCC2C1=CC(=O)OC1 (stereo unspecified) | 37 | 71* | 65* | 96* | 65* | 24* | 64*
O=C1NC2C(=CC(O)C(O)C2O)c2cc3c(cc21)OCO3 (stereo unspecified) | 75* | 78* | 94* | 97* | 91* | 11 | 58*
